In general, inhibition refers to the drop in the measured response relative to a control, in per cent.

Values without a mark were called inactive. The source made the active and inactive calls. No stated cut-off is given here; in the data, active means inhibition above about 44%; inactive means the rest.

In the assay the target is Steroidogenic factor 1 (Homo sapiens) (UniProt Q13285). Put plainly: inverse agonism at SF1 nuclear receptor – cell-based, luminescence, high throughput, counter-screen for LRH-1 inverse agonist project (AID 651614).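 Further: cells cotransfected with StAR promoter reporter and SF1 expression vector; 0% = vehicle on cells with receptor and 100% = vehicle on cells lacking receptor.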 The settings on record: cell-based SF1 luciferase reporter, at 3.6 µM, stronger effect = higher value. Background: Counterscreens check selectivity or assay interference.
Steroidogenic factor 1 (Homo sapiens), sequence (Q13285 whole entry, looked up): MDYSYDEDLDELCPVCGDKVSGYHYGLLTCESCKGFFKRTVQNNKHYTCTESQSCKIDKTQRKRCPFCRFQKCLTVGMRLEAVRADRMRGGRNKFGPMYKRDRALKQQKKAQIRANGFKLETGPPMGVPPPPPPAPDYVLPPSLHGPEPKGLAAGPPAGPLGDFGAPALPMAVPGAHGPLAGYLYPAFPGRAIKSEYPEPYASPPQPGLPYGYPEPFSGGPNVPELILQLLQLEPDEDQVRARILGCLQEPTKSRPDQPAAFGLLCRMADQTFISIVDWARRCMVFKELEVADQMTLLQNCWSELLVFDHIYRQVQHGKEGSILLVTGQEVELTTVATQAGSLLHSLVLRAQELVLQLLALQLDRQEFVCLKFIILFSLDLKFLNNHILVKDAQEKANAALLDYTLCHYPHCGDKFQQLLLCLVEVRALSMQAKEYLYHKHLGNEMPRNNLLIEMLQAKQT
Take `N=c1ccn(CC(=O)c2ccc(-c3ccccc3)cc2)cc1`: the inhibition is 76.3% (active).

For the compound `C(=NNc1ccc2ccccc2n1)c1ccccn1`, the inhibition was 59.2% (active).

Turning to `CC(=NNC(=S)Nc1ccc(C)cc1)c1ccccn1`, the inhibition was 85.4% (active).

Turning to `Cc1cc(-c2nnc(SCC(=O)Nc3ccccc3C(F)(F)F)o2)c(C)n1-c1ccccc1`, the inhibition is 14.8%.

Turning to `CCC(=O)NC(c1ccc(Cl)cc1Cl)c1ccc2cccnc2c1O` (stereo not given), the inhibition is 87.2% (active).

Turning to `CCOc1ccc(C(=O)Nc2cnn(Cc3ccc(Cl)c(Cl)c3)c2)cc1`, the inhibition was 60.1% (active).

For the compound `Cc1ccc(-n2c(-c3ccccc3)c[n+]3c2CCc2ccccc2-3)c(C)c1`, the inhibition is 87.7% (active).

In the case of `CC1Cc2cc(-c3csc(NC(=O)Cc4cccs4)n3)ccc2N1S(C)(=O)=O` (stereo not given), the inhibition was 62% (active).

For the compound `Cc1ccc2nc(NC(=O)CSCC(=O)OCC(=O)c3ccccc3)sc2c1`, the inhibition is 39.6%.

With `O=c1[nH]cnc2c1nnn2C1OC(CO)C(O)C1O` (stereo not given), the inhibition was 71.1% (active).

With `Cc1cccc(-n2c(N)c(-c3nc4ccccc4n3C)c3nc4ccccc4nc32)c1`, the inhibition is 10.3%.

`CN(C)c1ccc(/C=C/c2ccc3ccccc3[n+]2C)cc1`: the inhibition is 76.6% (active).

Regarding `COc1ccc(C(=O)Nc2cnn(Cc3ccc(Cl)cc3)c2)cc1OC`, the inhibition was 64% (active).

On to `CCOC(=O)c1cc2c(=Cc3ccc(N(C)C)cc3)c3ccccc3n2[n+]1C`, for which the inhibition is 85.7% (active).

For `COc1cc(C2c3cc4c(cc3C(OC3OC5COC(c6cccs6)OC5C(O)C3O)C3COC(=O)C23)OCO4)cc(OC)c1O` (stereo not given), the inhibition was 54.5% (active).

For the compound `CCc1nc(N)nc(N)c1-c1ccc(N(C)Cc2ccccc2)c([N+](=O)[O-])c1`, the inhibition is 65.9% (active).

As for `Cc1ccc(S(=O)(=O)Nc2ccccc2C(=O)Nc2nc(-c3ccc(F)cc3)cs2)cc1`, the inhibition was 80.3% (active).

`COc1ccc(NC(=O)c2sc(=O)n(Cc3cccc(C(F)(F)F)c3)c2C)cc1OC`: the inhibition is 69% (active).

In the case of `CC#CC[N+](C)(C)CCCCCCCCCCCC`, the inhibition is 65.9% (active).

On to `Cc1cccc2cc(-c3ccccc3)c(-c3ccccc3)c[n+]12`, for which the inhibition is 63.2% (active).

Consider `CCN(CC)c1ccc(/C=C/c2ccc3ccc(OC)cc3[n+]2CC)cc1`, for which the inhibition is 90.8% (active).

For the compound `Cc1cc(/C=C2\Sc3ccccc3N2C)cc(C)[n+]1CC1CCCO1` (stereo not given), the inhibition was 90.5% (active).

On to `CC(C)CCCCCCCCCCCCC(=O)NCC(=O)NC1C(O)C(O)C(Nc2ncnc3nc[nH]c23)OC1C(O)CO` (stereo not given), for which the inhibition is 98.1% (active).

In the case of `O=C1NC(=O)C(c2ccc(F)cc2)N1` (stereo not given), the inhibition is 2.89%.

As to `CCN(CC)c1ccc(/C=C/c2cccc[n+]2C)c(OC)c1`, the inhibition is 91.8% (active).

Take `CCc1ccc(/C=C/c2c[nH]c3ccccc23)[n+](CC)c1`: the inhibition is 74% (active).

`NC(=O)c1cc([N+](=O)[O-])ccc1NCc1ccc(O)cc1`: the inhibition is 67.8% (active).

With `CCN(CC)CCCNc1nc2ccccc2c2[nH]c3ccc(OC)cc3c12`, the inhibition is 60.5% (active).

Consider `CC1=NN(c2nc3ccccc3[nH]2)C(=O)C1Cc1ccccc1` (stereo not given), for which the inhibition was 88.7% (active).

Regarding `Nc1nc(N)c2c(ccc3c2ccn3Cc2cccc([N+](=O)[O-])c2)n1`, the inhibition is 67.4% (active).

`CCN1/C(=C/c2ccc3cc(C)ccc3[n+]2CC)Sc2ccccc21`: the inhibition was 92.3% (active).

Take `CC(C)(C)c1ccc(-c2cn(-c3ccc(Br)cc3)c3[n+]2CCCS3)cc1`: the inhibition is 80.7% (active).

`COc1ccc(C2=Nn3c([n+](C)c4ccccc43)SC2)cc1`: the inhibition was 86.5% (active).

Consider `CCOC(=O)C(C(C)=O)c1c(Br)c(O)c(O)c2c(C(=O)c3ccc(C)cc3)coc12` (stereo not given), for which the inhibition is 83.7% (active).

`N=c1c2c(n(Cc3ccc(F)cc3)c3c1CCC3)CCCC2`: the inhibition is 70.9% (active).

For the compound `Cc1nc(N)nc(N)c1/C=C/C(C)(C)c1ccc(Cl)cc1`, the inhibition is 56.5% (active).

In the case of `COCCn1c(C)cc(C(=O)COC(=O)c2ccccc2Br)c1C`, the inhibition is 50.9% (active).

As for `CC(=O)c1cccc(N=c2scc(-c3ccc(S(=O)(=O)N4CCOCC4)cc3)n2CCO)c1`, the inhibition was 69.7% (active).

In the case of `CC(=NNC(=S)N1CC2CCC(CC2)C1)c1ccccn1`, the inhibition was 77.3% (active).

On to `O=C(N/N=C/c1ccc[nH]1)c1ccc(COc2cccc3cccnc23)cc1`, for which the inhibition was 96.3% (active).

These data come from PubChem BioAssay.
